# Source: PubChem BioAssay (NCATS)
# Results filed as inconclusive are left out. Entries that show only a call come without a potency. Unmarked numbers belong to inactive results. Calls of active or inactive are those of the source. Calls follow the shape of the dose curve; as a rule, active = well fitted curve in the direction sought with a large enough effect; inconclusive = small, poorly fitted or top-dose-only effect, or another doubt; inactive = no such curve, though single readings can be large; an effect the other way counts as inactive or inconclusive.
# Assays:
# Hek293T = assay: Primary qHTS to identify gynecologic anti-cancer compounds using libraries of approved drugs and bioactive compounds (AID 1345084); conditions: Gynecologic cancer cell panel viability, ATPlite luminescence, 48 h, control line for the selectivity index; series mostly up to 57.5 µM; also: nearly all actives have a fitted effect of over 55% in size
# In short: (§1)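 Cytotoxicity screen measuring ATP content by luciferase luminescence. Each compound is applied at five concentrations for 48 h at 37 C with 5% CO2.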
# JEG-3 = assay: as above; conditions: Gynecologic cancer cell panel viability, ATPlite luminescence, 48 h; series mostly up to 57.5 µM
# In short: as §1
# OV90 = assay: as above; conditions: Gynecologic cancer cell panel viability, ATPlite luminescence, 48 h; series mostly up to 57.5 µM
# In short: as §1
# PA-1 = assay: as above; conditions: Gynecologic cancer cell panel viability, ATPlite luminescence, 48 h; series mostly up to 57.5 µM
# In short: as §1
# SKOV3 = assay: as above; conditions: Gynecologic cancer cell panel viability, ATPlite luminescence, 48 h; series mostly up to 57.5 µM
# In short: as §1
# Tov-21-G = assay: as above; conditions: Gynecologic cancer cell panel viability, ATPlite luminescence, 48 h; series mostly up to 57.5 µM
# In short: as §1
# Tov112D = assay: as above; conditions: Gynecologic cancer cell panel viability, ATPlite luminescence, 48 h; series mostly up to 57.5 µM
# In short: as §1
# [1] = Drug repurposing screens with cells derived from glioblastoma tumor samples (AID 1345199); conditions: GBM patient neurospheres viability, ATP luminescence, 48 h; also: nearly all actives have a fitted effect of over 40% in size; also: potency is read from the fitted curve at half-maximal effect
# In short: (§2)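 Four patient lines of CD133+ GBM neurospheres were screened at several concentrations; hits were retested in those lines plus three slower-growing GBM lines, using 48-hour treatment and ATP-based viability.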
# astro = assay: as above; conditions: viability, ATP luminescence, 48 h; series mostly up to 45.9 µM
# In short: as §2
# [2] = at 45.9 µM (top of the series), tumour line B
# [3] = at 45.9 µM (top of the series), tumour line D
# [4] = at 46.1 µM (top of the series), tumour line C
# [5] = at 46 µM (top of the series), tumour line A
Structure (SMILES),Potency (Hek293T),Potency (JEG-3),Potency (OV90),Potency (PA-1),Potency (SKOV3),Potency (Tov-21-G),Potency (Tov112D),"activity, negative = cell killing ([1]; at 20 µM (top of the series), tumour line C)","activity, negative = cell killing ([1]; at 21.2 µM (top of the series), tumour line B)","activity, negative = cell killing ([1]; at 21.2 µM (top of the series), tumour line D)","activity, negative = cell killing ([1]; at 21.3 µM (top of the series), tumour line A)",Potency (astro),"activity, negative = cell killing [1, 2]","activity, negative = cell killing [1, 3]","activity, negative = cell killing [1, 4]",Potency ([1]; tumour line A),"activity, negative = cell killing [1, 5]"
CCO/C([O-])=N/c1c[n+](N2CCOCC2)no1,inactive,inactive,inactive,inactive,inactive,inactive,inactive,-6.76%,-3.07%,-1.62%,-22.7%,inactive,–,–,–,–,–
CCOC(=O)c1cnc2c(cnn2CC)c1NN=C(C)C,inactive,inactive,inactive,inactive,inactive,inactive,inactive,–,–,–,–,inactive,-11.6%,-28.3%,-18.1%,11.2 µM (active),–
CCn1ccnc1CC1COc2ccccc2O1 (configuration not stated),inactive,inactive,inactive,inactive,inactive,inactive,inactive,–,–,–,–,inactive,-17.6%,-4.46%,-8.32%,–,–
Nc1c2c(nc3ccccc13)CCCC2O (configuration not stated),inactive,inactive,inactive,inactive,inactive,inactive,inactive,–,–,–,–,inactive,4.45%,4.03%,-7.2%,–,–
CCn1cc(C(=O)O)c(=O)c2cc3c(cc21)OCO3,inactive,inactive,inactive,inactive,inactive,inactive,inactive,–,–,–,–,inactive,-1.33%,-1.7%,-10%,–,-12.9%
CN1C(=O)CC[C@H]1c1cccnc1,inactive,inactive,inactive,inactive,inactive,inactive,inactive,–,–,–,–,inactive,-1.32%,-18.5%,-34.2%,–,-11.4%
CCN(Cc1ccncc1)C(=O)C(CO)c1ccccc1 (configuration not stated),inactive,inactive,inactive,inactive,inactive,inactive,inactive,–,–,–,–,inactive,-2.8%,-5.82%,1.27%,–,-16.9%
